Publication PMC11006913
Substitutions are numbered along the chain they refer to.

Tests used:
Test in all cases: PBM; 200 nM protein, PBS
Conditions in all cases: dsDNA, one strand shown
NKX2-5 [1] = molecular target: NKX2-5 (Homo sapiens, UniProt P52952 125-210, R139K)
SIX6 [2] = molecular target: T1, SIX6 (Homo sapiens, UniProt O95475 114-200, L167I)
T1 sequence: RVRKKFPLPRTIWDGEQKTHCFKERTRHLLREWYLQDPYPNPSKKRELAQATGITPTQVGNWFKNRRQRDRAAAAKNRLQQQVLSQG

SIX6 [3] = molecular target: T2, SIX6 (Homo sapiens, UniProt O95475 114-200, L143V)
T2 sequence: T1 sequence with L30V, I54L

SIX6 [4] = molecular target: T3, SIX6 (Homo sapiens, UniProt O95475 114-200, H141N)
T3 sequence: T1 sequence with H28N, I54L

SIX6 [5] = molecular target: T4, SIX6 (Homo sapiens, UniProt O95475 114-200, T165P)
T4 sequence: T1 sequence with T52P, I54L

SIX6 [6] = molecular target: T5, SIX6 (Homo sapiens, UniProt O95475 114-200, L167M)
T5 sequence: T1 sequence with I54M

SIX6 [7] = molecular target: T6, SIX6 (Homo sapiens, UniProt O95475 114-200, L143M)
T6 sequence: T1 sequence with L30M, I54L

SIX6 [8] = molecular target: T7, SIX6 (Homo sapiens, UniProt O95475 114-200, L143I)
T7 sequence: T1 sequence with L30I, I54L

SIX6 [9] = molecular target: T8, SIX6 (Homo sapiens, UniProt O95475 114-200, T165G)
T8 sequence: T1 sequence with T52G, I54L

HOXA2 [10] = molecular target: HOXA2 (Homo sapiens, UniProt O43364 129-215, R185T)
Sequence of HOXA2 (Homo sapiens, UniProt O43364 129-215, R185T) (O43364 129-215 R185T): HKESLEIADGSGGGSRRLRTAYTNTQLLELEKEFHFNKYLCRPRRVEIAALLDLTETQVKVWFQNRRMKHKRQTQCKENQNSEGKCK

SIX6 [11] = molecular target: T9, SIX6 (Homo sapiens, UniProt O95475 114-200, T139Q)
T9 sequence: T1 sequence with T26Q, I54L

SIX6 [12] = molecular target: T10, SIX6 (Homo sapiens, UniProt O95475 114-200, T165A)
T10 sequence: T1 sequence with T52A, I54L

HOXA2 [13] = molecular target: HOXA2 (Homo sapiens, UniProt O43364 129-215, R185K)
Sequence of HOXA2 (Homo sapiens, UniProt O43364 129-215, R185K) (O43364 129-215 R185K): as the sequence (O43364 129-215 R185T) above, with T57K counted along it

SIX6 [14] = molecular target: T11, SIX6 (Homo sapiens, UniProt O95475 114-200, L167V)
T11 sequence: T1 sequence with I54V

SIX6 [15] = molecular target: T12, SIX6 (Homo sapiens, UniProt O95475 114-200)
T12 sequence: T1 sequence with I54L

SIX6 [16] = molecular target: T13, SIX6 (Homo sapiens, UniProt O95475 114-200, T165I)
T13 sequence: T1 sequence with T52I, I54L

HOXA2 [17] = molecular target: HOXA2 (Homo sapiens, UniProt O43364 129-215, Y150S)
Sequence of HOXA2 (Homo sapiens, UniProt O43364 129-215, Y150S) (O43364 129-215 Y150S): as the sequence (O43364 129-215 R185T) above, with Y22S, T57R counted along it

HOXA2 [18] = molecular target: HOXA2 (Homo sapiens, UniProt O43364 129-215)
Sequence of HOXA2 (Homo sapiens, UniProt O43364 129-215) (O43364 129-215): as the sequence (O43364 129-215 R185T) above, with T57R counted along it

NKX2-5 [19] = molecular target: NKX2-5 (Homo sapiens, UniProt P52952 125-210)
Sequence of NKX2-5 (Homo sapiens, UniProt P52952 125-210) (P52952 125-210): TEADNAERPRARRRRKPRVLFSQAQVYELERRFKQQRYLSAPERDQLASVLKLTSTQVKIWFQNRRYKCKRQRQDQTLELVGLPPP

HOXA4 [20] = molecular target: HOXA4 (Homo sapiens, UniProt Q00056 201-287, W262R)
Sequence of HOXA4 (Homo sapiens, UniProt Q00056 201-287, W262R) (Q00056 201-287 W262R): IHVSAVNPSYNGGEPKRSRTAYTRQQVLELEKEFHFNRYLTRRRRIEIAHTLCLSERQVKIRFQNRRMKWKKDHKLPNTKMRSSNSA

HOXA4 [21] = molecular target: HOXA4 (Homo sapiens, UniProt Q00056 201-287, R217L)
Sequence of HOXA4 (Homo sapiens, UniProt Q00056 201-287, R217L) (Q00056 201-287 R217L): as the sequence (Q00056 201-287 W262R) above, with R17L, R62W counted along it

HOXA4 [22] = molecular target: HOXA4 (Homo sapiens, UniProt Q00056 201-287)
Sequence of HOXA4 (Homo sapiens, UniProt Q00056 201-287) (Q00056 201-287): as the sequence (Q00056 201-287 W262R) above, with R62W counted along it

HOXA4 [23] = molecular target: HOXA4 (Homo sapiens, UniProt Q00056 201-287, W262F)
Sequence of HOXA4 (Homo sapiens, UniProt Q00056 201-287, W262F) (Q00056 201-287 W262F): as the sequence (Q00056 201-287 W262R) above, with R62F counted along it

HOXA7 [24] = molecular target: HOXA7 (Homo sapiens, UniProt P31268 116-202)
Sequence of HOXA7 (Homo sapiens, UniProt P31268 116-202) (P31268 116-202): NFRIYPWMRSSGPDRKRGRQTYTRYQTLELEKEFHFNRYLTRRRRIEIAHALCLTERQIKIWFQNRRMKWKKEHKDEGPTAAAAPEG

HOXA7 [25] = molecular target: HOXA7 (Homo sapiens, UniProt P31268 116-202, W177C)
Sequence of HOXA7 (Homo sapiens, UniProt P31268 116-202, W177C) (P31268 116-202 W177C): as the sequence (P31268 116-202) above, with W62C counted along it

HOXB6 [26] = molecular target: HOXB6 (Homo sapiens, UniProt P17509 132-218, K202E)
Sequence of HOXB6 (Homo sapiens, UniProt P17509 132-218, K202E) (P17509 132-218 K202E): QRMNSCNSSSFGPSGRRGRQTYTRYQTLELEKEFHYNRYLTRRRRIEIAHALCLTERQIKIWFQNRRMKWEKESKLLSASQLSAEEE

VAX1 [27] = molecular target: VAX1 (Homo sapiens, UniProt Q5SQQ9 86-172)
Sequence of VAX1 (Homo sapiens, UniProt Q5SQQ9 86-172) (Q5SQQ9 86-172): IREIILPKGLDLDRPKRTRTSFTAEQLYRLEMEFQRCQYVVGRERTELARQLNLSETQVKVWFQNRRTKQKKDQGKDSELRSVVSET

VAX1 [28] = molecular target: VAX1 (Homo sapiens, UniProt Q5SQQ9 86-172, T142I)
Sequence of VAX1 (Homo sapiens, UniProt Q5SQQ9 86-172, T142I) (Q5SQQ9 86-172 T142I): as the sequence (Q5SQQ9 86-172) above, with T57I counted along it

VAX1 [29] = molecular target: VAX1 (Homo sapiens, UniProt Q5SQQ9 86-172, K157R)
Sequence of VAX1 (Homo sapiens, UniProt Q5SQQ9 86-172, K157R) (Q5SQQ9 86-172 K157R): as the sequence (Q5SQQ9 86-172) above, with K72R counted along it

HOXB6 [30] = molecular target: HOXB6 (Homo sapiens, UniProt P17509 132-218)
Sequence of HOXB6 (Homo sapiens, UniProt P17509 132-218) (P17509 132-218): as the sequence (P17509 132-218 K202E) above, with E71K counted along it

PAX4 [31] = molecular target: T14, PAX4 (Homo sapiens, UniProt O43316 9-242, R200K)
T14 sequence: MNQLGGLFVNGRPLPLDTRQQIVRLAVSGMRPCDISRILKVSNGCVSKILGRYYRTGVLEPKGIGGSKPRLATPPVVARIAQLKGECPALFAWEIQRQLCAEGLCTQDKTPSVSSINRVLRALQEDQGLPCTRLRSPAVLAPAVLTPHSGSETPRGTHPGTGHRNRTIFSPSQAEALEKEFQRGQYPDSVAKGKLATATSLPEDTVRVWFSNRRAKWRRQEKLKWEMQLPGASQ

PAX4 [32] = molecular target: T15, PAX4 (Homo sapiens, UniProt O43316 9-242)
T15 sequence: T14 sequence with K192R

PAX4 [33] = molecular target: T16, PAX4 (Homo sapiens, UniProt O43316 9-242, R200Q)
T16 sequence: T14 sequence with K192Q

PAX4 [34] = molecular target: T17, PAX4 (Homo sapiens, UniProt O43316 9-242, F177V)
T17 sequence: T14 sequence with F169V, K192R

PAX4 [35] = molecular target: T18, PAX4 (Homo sapiens, UniProt O43316 9-242, F177Y)
T18 sequence: T14 sequence with F169Y, K192R

PAX4 [36] = molecular target: T19, PAX4 (Homo sapiens, UniProt O43316 9-242, R227W)
T19 sequence: T14 sequence with K192R, R219W

Sequence of NKX2-5 (Homo sapiens, UniProt P52952 125-210, R139K) (P52952 125-210 R139K): as the sequence (P52952 125-210) above, with R15K counted along it

## CCCTCCGG
NKX2-5 [1]
  binding signal: 8.58 upbm affinity estimate (log intensity, higher = more binding, comparable within an allelic series)
SIX6 [2]
  binding signal: 9.04 upbm affinity estimate (log intensity, higher = more binding, comparable within an allelic series)
SIX6 [3]
  binding signal: 8.92 upbm affinity estimate (log intensity, higher = more binding, comparable within an allelic series)
SIX6 [4]
  binding signal: 9.12 upbm affinity estimate (log intensity, higher = more binding, comparable within an allelic series)
SIX6 [5]
  binding signal: 8.9 upbm affinity estimate (log intensity, higher = more binding, comparable within an allelic series)
SIX6 [6]
  binding signal: 9.06 upbm affinity estimate (log intensity, higher = more binding, comparable within an allelic series)
SIX6 [7]
  binding signal: 8.95 upbm affinity estimate (log intensity, higher = more binding, comparable within an allelic series)
SIX6 [8]
  binding signal: 8.91 upbm affinity estimate (log intensity, higher = more binding, comparable within an allelic series)
SIX6 [9]
  binding signal: 9.05 upbm affinity estimate (log intensity, higher = more binding, comparable within an allelic series)
HOXA2 [10]
  binding signal: 7.03 upbm affinity estimate (log intensity, higher = more binding, comparable within an allelic series)
SIX6 [11]
  binding signal: 9.08 upbm affinity estimate (log intensity, higher = more binding, comparable within an allelic series)
SIX6 [12]
  binding signal: 9.09 upbm affinity estimate (log intensity, higher = more binding, comparable within an allelic series)
HOXA2 [13]
  binding signal: 10.1 upbm affinity estimate (log intensity, higher = more binding, comparable within an allelic series)
SIX6 [14]
  binding signal: 9.06 upbm affinity estimate (log intensity, higher = more binding, comparable within an allelic series)
SIX6 [15]
  binding signal: 9.06 upbm affinity estimate (log intensity, higher = more binding, comparable within an allelic series)
SIX6 [16]
  binding signal: 9.01 upbm affinity estimate (log intensity, higher = more binding, comparable within an allelic series)
HOXA2 [17]
  binding signal: 10.3 upbm affinity estimate (log intensity, higher = more binding, comparable within an allelic series)
HOXA2 [18]
  binding signal: 6.99 upbm affinity estimate (log intensity, higher = more binding, comparable within an allelic series)
NKX2-5 [19]
  binding signal: 8.53 upbm affinity estimate (log intensity, higher = more binding, comparable within an allelic series)

## CCCCCAAC
NKX2-5 [1]
  binding signal: 8.66 upbm affinity estimate (log intensity, higher = more binding, comparable within an allelic series)
HOXA4 [20]
  binding signal: 9.78 upbm affinity estimate (log intensity, higher = more binding, comparable within an allelic series)
HOXA2 [10]
  binding signal: 6.99 upbm affinity estimate (log intensity, higher = more binding, comparable within an allelic series)
HOXA4 [21]
  binding signal: 9.67 upbm affinity estimate (log intensity, higher = more binding, comparable within an allelic series)
HOXA2 [13]
  binding signal: 10.3 upbm affinity estimate (log intensity, higher = more binding, comparable within an allelic series)
HOXA4 [22]
  binding signal: 9.61 upbm affinity estimate (log intensity, higher = more binding, comparable within an allelic series)
HOXA2 [17]
  binding signal: 10.3 upbm affinity estimate (log intensity, higher = more binding, comparable within an allelic series)
HOXA4 [23]
  binding signal: 9.75 upbm affinity estimate (log intensity, higher = more binding, comparable within an allelic series)
HOXA2 [18]
  binding signal: 6.95 upbm affinity estimate (log intensity, higher = more binding, comparable within an allelic series)
NKX2-5 [19]
  binding signal: 8.6 upbm affinity estimate (log intensity, higher = more binding, comparable within an allelic series)

## ACCGGTCC
NKX2-5 [1]
  binding signal: 8.75 upbm affinity estimate (log intensity, higher = more binding, comparable within an allelic series)
HOXA7 [24]
  binding signal: 8.49 upbm affinity estimate (log intensity, higher = more binding, comparable within an allelic series)
HOXA7 [25]
  binding signal: 8.3 upbm affinity estimate (log intensity, higher = more binding, comparable within an allelic series)
NKX2-5 [19]
  binding signal: 8.88 upbm affinity estimate (log intensity, higher = more binding, comparable within an allelic series)

## CCTACGGA
NKX2-5 [1]
  binding signal: 8.68 upbm affinity estimate (log intensity, higher = more binding, comparable within an allelic series)
HOXB6 [26]
  binding signal: 9.05 upbm affinity estimate (log intensity, higher = more binding, comparable within an allelic series)
VAX1 [27]
  binding signal: 7.04 upbm affinity estimate (log intensity, higher = more binding, comparable within an allelic series)
VAX1 [28]
  binding signal: 7.2 upbm affinity estimate (log intensity, higher = more binding, comparable within an allelic series)
VAX1 [29]
  binding signal: 7.03 upbm affinity estimate (log intensity, higher = more binding, comparable within an allelic series)
NKX2-5 [19]
  binding signal: 8.68 upbm affinity estimate (log intensity, higher = more binding, comparable within an allelic series)
HOXB6 [30]
  binding signal: 8.95 upbm affinity estimate (log intensity, higher = more binding, comparable within an allelic series)

## ACGCCGGC
NKX2-5 [1]
  binding signal: 8.53 upbm affinity estimate (log intensity, higher = more binding, comparable within an allelic series)
PAX4 [31]
  binding signal: 9.13 upbm affinity estimate (log intensity, higher = more binding, comparable within an allelic series)
PAX4 [32]
  binding signal: 9.3 upbm affinity estimate (log intensity, higher = more binding, comparable within an allelic series)
PAX4 [33]
  binding signal: 9.23 upbm affinity estimate (log intensity, higher = more binding, comparable within an allelic series)
PAX4 [34]
  binding signal: 9.3 upbm affinity estimate (log intensity, higher = more binding, comparable within an allelic series)
PAX4 [35]
  binding signal: 9.27 upbm affinity estimate (log intensity, higher = more binding, comparable within an allelic series)
PAX4 [36]
  binding signal: 9.27 upbm affinity estimate (log intensity, higher = more binding, comparable within an allelic series)
NKX2-5 [19]
  binding signal: 8.56 upbm affinity estimate (log intensity, higher = more binding, comparable within an allelic series)
